Reference: PubChem BioAssay
Unmarked numbers belong to inactive results. The rule behind the calls is not given here.

What follows are molecules tested on Aerobactin synthetase IucA (Klebsiella pneumoniae, hypervirulent) (assay: biochemical IucA inhibition screen of LOPAC library by absorbance (AID 1346212;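 note: 100% = no compound wells and 0% = no enzyme wells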)). Settings: IucA enzyme assay, absorbance (OD) readout; stronger effect = lower value;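 tested at 8 µM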.

Compared with `NC(Cc1cccc(-c2ccccc2CP(=O)(O)O)c1)C(=O)O` (stereo unspecified), `O=C1NC(c2cccc([N+](=O)[O-])c2)=CCN1c1ccccc1O` is higher in remaining activity: 103% for the first, 105% for the second.

Compared with `N=C(N)c1ccccc1`, `CCC(=O)N1CCN(C(=O)c2ccccc2)CC1` is higher in remaining activity: 121% for the first, 122% for the second.

First: NC(N)=NCc1cccc(I)c1
Second: CN1CC(=O)NC1=NC(=O)Nc1cccc(Cl)c1
The remaining activity of the first is higher: 118% for the first, 98.9% for the second.

Going from `CN1[C@@H]2CC(OC(=O)[C@H](CO)c3ccccc3)C[C@H]1[C@@H]1O[C@@H]12` (stereo partly specified) to `COc1cc2c(cc1OC)[C@@H](c1ccccc1)CN(C)CC2`, the remaining activity falls from 105% to 102%.

Going from `N#Cc1c(-c2ccccc2)no[n+]1[O-]` to `Cc1[nH]c(=O)c(C#N)cc1-c1ccc2nccn2c1`, the remaining activity falls from 125% to 112%.

Going from `O=S(=O)(c1cccc2c(I)cccc12)N1CCCNCC1` to `Cc1ccc2c(c1)C(N1CCN(C)CC1)=Nc1cccnc1N2`, the remaining activity rises from 107% to 126%.

First: O=C(CCCN1CCC(O)(c2cccc(C(F)(F)F)c2)CC1)c1ccc(F)cc1
Second: CC(CCc1ccc(O)cc1)NCCc1ccc(O)c(O)c1 (stereo unspecified)
The remaining activity of the first is higher: 101% for the first, 98.4% for the second.

First: C[C@@H]1O[C@@H](O[C@H]2C[C@@H](O)[C@]3(CO)[C@H]4[C@H](O)C[C@]5(C)[C@@H](C6COC(=O)C6)CC[C@]5(O)[C@@H]4CC[C@]3(O)C2)[C@H](O)[C@H](O)[C@H]1O (stereo partly specified)
Second: O=Nc1c(-c2c(O)[nH]c3cc(Br)ccc23)[nH]c2ccccc12
The remaining activity of the first is lower: 97.8% for the first, 113% for the second.
